# Source: PubChem BioAssay
# Hits are enriched below; roughly 3.4% of the tested compounds scored in any of these assays.
# TEAD-YAP block – TEAD-YAP interaction inhibition; HEK-TIYL cells, TEAD-Gal4/YAP UAS-luciferase luminescence; inhibition, % at 9.12 µM; 640,000 compounds, 1.4% hits; in the data active = inhibition above about 32%
# MITF inh – human MITF inhibition, primary screen. AID 1259374. 650,000 compounds, 0.91% hits. AlphaScreen MITF homodimerization, bead proximity signal. inhibition, % at 2.6 µM. O75030; in the data active = inhibition above about 50%
# Target sequence (O75030 whole entry, looked up): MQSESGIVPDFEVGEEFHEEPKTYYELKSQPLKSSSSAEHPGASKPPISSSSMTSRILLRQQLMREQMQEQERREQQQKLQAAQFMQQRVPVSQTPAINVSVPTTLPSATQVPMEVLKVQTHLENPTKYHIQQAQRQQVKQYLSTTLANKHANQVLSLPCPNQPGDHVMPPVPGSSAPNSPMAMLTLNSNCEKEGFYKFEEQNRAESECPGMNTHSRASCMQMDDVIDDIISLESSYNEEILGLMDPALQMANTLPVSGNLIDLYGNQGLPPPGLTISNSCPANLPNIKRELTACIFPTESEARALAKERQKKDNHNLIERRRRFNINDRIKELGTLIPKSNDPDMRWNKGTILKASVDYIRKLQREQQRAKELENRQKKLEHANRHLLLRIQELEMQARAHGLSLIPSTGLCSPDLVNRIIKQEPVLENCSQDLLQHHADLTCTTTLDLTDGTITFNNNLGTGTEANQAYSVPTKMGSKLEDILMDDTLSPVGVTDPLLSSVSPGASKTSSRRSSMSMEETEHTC
# FBW7 act – activators of human E3 ligase FBW7; Q969H0; AlphaScreen FBW7–phospho-cyclin E peptide binding, activator screen; 650,000 compounds, 0.13% hits; normalized activity (activation), % at 26.1 µM; in the data active = normalized activity above about 1.9%;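 note: purified mutant Fbw7 with reduced substrate affinity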
# GPR151 activ – activators of human GPR151; Q8TDV0; PathHunter beta-arrestin GPR151 cells, luminescence; activation, % at 11.2 µM; 650,000 compounds, 1% hits; AID 1508602; in the data active = activation above about 4.9%
# Numbers stand for hits; 0 = inactive.
SMILES,TEAD-YAP block,MITF inh,FBW7 act,GPR151 activ
CCSCCOC(=O)C1=C(C)NC2=C(C(=O)CCC2)C1c1ccc(Br)cc1 (centres undefined),0,0,2.0,0
N#CSCCCOc1ccc2ccccc2c1,47,0,0,0
CCN(CC)CCn1c(-c2ccc(Cl)cc2)cn2c3ccccc3nc12,0,0,0,0
CCN1CCN(CC(=O)N/N=C/c2ccc(Cl)cc2)CC1,0,0,0,0
CC1=NOC(=O)/C1=C/c1ccc(-c2ccc(C(=O)O)cc2)o1,0,57.2,0,0
c1csc(-c2cn3ccc4ccccc4c3n2)c1,0,0,2.5,0
COc1ccc(C(=O)Nc2nc3ccc4sc(C)nc4c3s2)c(OC)c1,48,0,0,0
CNC(=O)c1ccccc1Nc1cc(Nc2ccc(N3CCOCC3)cc2C)ncc1C(F)(F)F,71.2,0,0,0
COc1ccc(Nc2nc3c(C)cccn3c(=O)c2C=Nc2ccccc2)cc1,0,0,0,0
COc1ccccc1NC(=O)N1CCC(C(=O)Nc2cc(C)cc(C)c2)CC1,0,0,0,0
COc1ccc(NC(=O)c2ccc3c(c2)OCCO3)cc1,75,0,0,0
Cc1cc(NC(=O)COc2ncnc3c(Cl)cc(Cl)cc23)no1,0,0,0,0
c1ccc(Nc2nc(-c3ccc(N4CCOCC4)nc3)nc3c2ncn3-c2ccsc2)cc1,0,0,0,0
CCOCCCn1c(-c2c(Cl)c(C)nn2C)n[nH]c1=S,0,0,0,0
CCOC(=O)c1c(NC(=O)c2ccc(OC)c(OC)c2)sc2c1CC(C)(C)NC2(C)C,0,0,0,0
COc1ccc(C(=O)Oc2ccc(C=C3C(=O)NC(=O)NC3=O)cc2OC)cc1,0,0,0,0
COc1ccc(NC(=O)CCS(=O)(=O)Cc2ccccc2)c([N+](=O)[O-])c1,58.2,0,0,0
COc1cccc(CN2CCN(C3CCCC3)C(CCO)C2)c1OC (centres undefined),0,0,0,0
Cc1ccc(NC(=O)c2nc[nH]c2C(=O)Nc2ccc(C)cc2)cc1,0,0,0,0
O=C(O)c1cc([N+](=O)[O-])ccc1C(=O)Nc1ccc(O)cc1,0,0,0,0
CC(=O)Nc1ccc(S(=O)(=O)N2c3ccc(F)cc3CCC2C)cc1 (centres undefined),46,0,0,0
CCCOc1ccc(C(=O)NC(=S)Nc2ccccn2)cc1,50.8,0,0,0
N#CC1=C(N)Oc2c(ccc3ccccc23)C1c1cccc([N+](=O)[O-])c1 (centres undefined),66.0,0,0,0
COc1ccccc1C(=O)Nc1nnc(-c2ccc(F)cc2)o1,0,0,0,0
CC(NS(=O)(=O)c1ccc(Cl)cc1)C(N)=O (centres undefined),0,0,0,0
SMILES,TEAD-YAP block,MITF inh,FBW7 act,GPR151 activ
CN(C)CCCN(C(=O)c1ccc(Br)s1)c1nc2c(F)cc(F)cc2s1,0,0,3.2,0
Cc1cc(C(=O)N/N=C/c2ccc(O)c(O)c2O)c(C)o1,0,52.7,0,0
CCOC(=O)c1cc[n+](CC(=O)c2cccc([N+](=O)[O-])c2)cc1,0,0,0,0
Cc1ccc2nc(-c3ccc(NC(=O)C4CC(O)CN4C(=O)OC(C)(C)C)cc3)sc2c1 (centres undefined),0,0,0,0
COc1ccc(C=O)cc1COc1ccccc1F,0,0,2.1,0
O=c1[nH]c2ccccc2nc1Cc1cccc([N+](=O)[O-])c1,0,0,0,0
CC(=O)Nc1cc(CNCC(C)Cc2ccc3c(c2)OCO3)cc(C(=O)N2CCCC2)c1 (centres undefined),0,0,0,0
O=C(N/N=C/c1cccc(Br)c1)C(=O)Nc1cccc(C(=O)O)c1,0,0,0,0
CCCCN(C(=O)CCl)C1CCS(=O)(=O)C1 (centres undefined),73,0,0,0
c1ccc(OCCNc2ncnc3nc(-c4ccc(N5CCOCC5)nc4)[nH]c23)cc1,0,0,10.9,0
Cc1nc2n[nH]c(N)c2c(C)c1Cl,0,0,0,0
COc1cc(S(=O)(=O)Nc2cccc3cn[nH]c23)ccc1F,52,0,0,0
CSc1cccc(NC(=O)C2C3C=CC4(O3)C2C(=O)N(C2CCCCC2C)C4C(=O)NC2CCCC(C)C2C)c1 (centres undefined),0,0,0,0
CC1=NN(c2ccc(Cl)cc2)C(=O)/C1=C\c1ccccc1OCC#N,0,0,0,0
O/C(=C\c1nc2ccccc2nc1/C=C(\O)c1ccccc1)c1ccccc1,0,0,0,0
c1ccc(-c2ccc(N3CCCCCC3)nn2)cc1,93.1,0,0,0
O=C(NCc1cccnc1)C(=O)Nc1c(F)cc(F)cc1Br,0,0,0,0
O=C(Nc1nnc(C23CC4CC(CC(C4)C2)C3)s1)c1cc(Cl)ccc1[N+](=O)[O-],0,0,0,0
Cc1nc2cc(NC(=O)N3c4ccccc4CC3C)ccc2n1C (centres undefined),37,0,0,0
COc1ccc(C(=O)[C@@H]2[C@@H](c3ccccc3F)C(C#N)(C#N)[C@H]3C=Cc4ccccc4N23)cc1,67,0,0,0
